NR2F2 inh: inhibitors of human COUP-TFII (NR2F2); HEK293T NGFI-A luciferase reporter, luminescence; inhibition, % at 8.6 µM; 370,000 compounds, 0.7% hits; AID 686940;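 active means inhibition above a per-plate cutoff, mean inhibition of test wells between control levels plus 3 SD, cut at about 38% in these data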;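 further: cells cotransfected with COUP-TFII expression vector driving the NGFI-A reporter; 0% = median of COUP-TF2 test wells and 100% = reporter-only cells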
NCOA1 inh: inhibitors of human steroid receptor coactivator 1 (SRC1) | Q15788 | HEK293 GAL4-SRC1 luciferase reporter, luminescence | inhibition, % at 3.6 µM | 360,000 compounds, 0.12% hits;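 active means inhibition above the campaign mean plus 3 SD, with each screening campaign given its own cutoff, cut at about 60% in these data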;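 further: 0% = DMSO treated cells and 100% = gossypol at 36 µM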
SRC3 inh: inhibits human SRC3 coactivator; HEK293 GAL4-SRC3 luciferase reporter, luminescence; inhibition, % at 3.6 µM; 360,000 compounds, 0.17% hits;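 active means inhibition above a per-campaign cutoff, the mean of all compounds plus 3 SD, cut at about 60% in these data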;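 further: 0% = DMSO-treated cells and 100% = gossypol-treated cells at 36 µM; higher means less SRC3-driven luciferase light from the GAL4 reporter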
NR5A2 inv ag: NR5A2 inverse agonism in reporter assay. HEK293T StAR-luciferase reporter, LRH-1 transfected, 24 h. inhibition, % at 3.6 µM. 360,000 compounds, 0.13% hits. AID 602396;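 active means inhibition above the mean inhibition of all tested compounds plus 3 SD, cut at about 73% in these data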;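 further: 0% = DMSO wells and 100% = reporter-only cells lacking LRH-1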
Target sequence (O00482 whole entry, looked up): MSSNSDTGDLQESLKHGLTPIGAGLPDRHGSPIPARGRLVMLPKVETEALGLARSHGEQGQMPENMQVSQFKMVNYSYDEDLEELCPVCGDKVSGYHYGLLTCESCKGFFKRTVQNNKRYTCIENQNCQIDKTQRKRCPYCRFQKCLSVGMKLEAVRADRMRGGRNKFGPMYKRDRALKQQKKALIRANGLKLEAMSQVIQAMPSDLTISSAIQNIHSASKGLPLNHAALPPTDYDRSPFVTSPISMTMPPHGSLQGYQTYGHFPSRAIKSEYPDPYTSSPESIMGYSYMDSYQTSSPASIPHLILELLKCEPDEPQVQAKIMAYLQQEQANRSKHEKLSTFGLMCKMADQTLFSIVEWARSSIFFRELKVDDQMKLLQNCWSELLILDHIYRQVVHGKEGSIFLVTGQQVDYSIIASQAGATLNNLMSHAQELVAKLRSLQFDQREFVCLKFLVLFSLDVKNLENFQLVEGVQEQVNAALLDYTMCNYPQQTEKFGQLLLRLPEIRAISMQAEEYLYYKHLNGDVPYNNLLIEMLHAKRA
SRC2 inh: human SRC2 (NCOA2) inhibition; Q15596; HEK293 GAL4-SRC2 luciferase reporter, luminescence; inhibition, % at 9 µM; 370,000 compounds, 0.17% hits; AID 651957;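 active means inhibition above the mean inhibition of all tested compounds plus 3 SD, set per campaign, cut at about 52% in these data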;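 further: 0% = DMSO treated cells and 100% = cells given Gossypol at 36 µM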
Gal4-VP16 ctr: VP16 inhibition counter-screen for COUP-TFII | shares compounds with NR2F2 inh | HEK293 Gal4-VP16 luciferase reporter, luminescence | inhibition, % at 8.5 µM | 2,500 compounds, 25% hits | AID 687007; in the data active means inhibition above about 13%
NR2F2 inh conf: confirmation of human COUP-TFII (NR2F2) inhibitors | shares compounds with NR2F2 inh | inhibition, % at 8.5 µM | AID 687008 | HEK293 NGFI-A luciferase reporter, luminescence | 2,500 compounds, 45% hits;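 active means mean inhibition over three repeats above a set limit taken from the earlier primary screen, cut at about 38% in these data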;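 further: 100% = cells given the luciferase reporter alone without the COUP-TF2 vector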
* marks the source's active call; other numbers are inactive results; / = no result given; ! = not confirmed by another sample. In the library only some 0.81% were active in any assay of this set; here they are far more common.

SMILES | NR2F2 inh | NCOA1 inh | SRC3 inh | NR5A2 inv ag | SRC2 inh | Gal4-VP16 ctr | NR2F2 inh conf
O=[N+]([O-])c1ccc(OCCCN2CCC(C(O)(c3ccccc3)c3ccccc3)CC2)c(Cl)c1 | -46 | / | / | / | 0 | / | /
COc1ccc(-n2c(SCC(=O)N3CCCCC3C)nnc2-c2ccncc2)cc1 (stereo not drawn) | -2 | / | / | / | -5 | / | /
COc1ccc(C(C(N)=O)c2ncc(C(F)(F)F)cc2Cl)cc1OC (stereo not drawn) | -9 | -11 | 5 | -11 | -16 | / | /
CCCN(CCC)C1=CC(=[N+]2CCCC2)CC(C)(C)C1 | 53* | 61* | 55 | 72 | 39 | 11 | 43*
O=C(COc1ccc(C(=O)NCCN2CCOCC2)cc1)Nc1cccc(C(F)(F)F)c1 | 4 | 0 | -6 | 14 | 11 | / | /
COc1ccccc1N1CCN(Cc2cc(=O)oc3cc(C)cc(C)c23)CC1 | 8 | 11 | 2 | 0 | -35 | / | /
Cc1ccc(COc2ccc(/C=N/NC(=O)c3ccc(CN4CCOCC4)cc3)cc2)cc1 | 15 | -13 | 0 | 15 | -8 | / | /
CN=C1NC(=O)/C(=C\c2cc(C)n(-c3ccccc3F)c2C)S1 | -18 | / | / | / | / | / | /
CN(Cc1ccccc1)S(=O)(=O)c1cccc(C(=O)OCc2ccccc2)c1 | -20 | / | / | / | 11 | / | /
C#CCN(C[C@@H]1[C@@H](OC(=O)NCCCCCC)[C@@H](OC(=O)NCCCCCC)Cn2c(=O)ccc(=O)n21)S(=O)(=O)c1ccc(C)cc1 | 29 | 27 | 54 | 34 | 26 | / | /
CN(C)c1ccc(NC(=S)c2ccccn2)cc1 | 42* | -26 | 26 | -40 | 51 | 8 | 38*
COc1ccccc1C=NN=C(NN=Cc1ccccc1OC)NN=Cc1ccccc1OC | 4 | -12 | -29 | 38 | -11 | / | /
CCC1CCCCN1C(=O)n1ncc(C(O)(c2ccccc2)c2ccccc2)n1 (stereo not drawn) | 50* | / | / | / | / | -4 | 43*!
O=[N+]([O-])c1ccc(N2CCCC2)nc1N1CCCC1 | 8 | -3 | 14 | 48 | 19 | / | /
CCCCCC(=O)N(O)C1CC(=O)N(c2ccccc2)C1=O (stereo not drawn) | 41* | 3 | 14 | -25 | 4 | -4 | 36
CCOc1ccc(C(=O)Cc2ccccc2)cc1 | -48 | -54 | -46 | -57 | -52 | / | /
COc1ccccc1N(/N=C1\Sc2ccccc2C1=O)C(C)=O | 39* | 21 | 26 | 27 | -18 | -21 | 33
COc1ccc([N+](=O)[O-])cc1NC(=S)NC(NC(=O)C(c1ccccc1)c1ccccc1)C(Cl)(Cl)Cl (stereo not drawn) | 41* | 7 | 6 | 4 | 13 | 0 | 13
Cc1ccc(NC(=O)c2ccc(Nc3c([N+](=O)[O-])cc([N+](=O)[O-])cc3[N+](=O)[O-])cc2)cc1 | 70* | -31 | 46 | -1 | 41 | 3 | 47*
Cc1ccc(-c2cc(N)n(Cc3ccc(Cl)cc3)n2)cc1 | 48* | -5 | 0 | 38 | -21 | -19 | 21
CCC(=O)Nc1ccc(NC(=S)NC(=O)c2oc3ccccc3c2C)cc1 | 4 | 11 | 0 | -4 | -4 | / | /
CN1CCN(S(=O)(=O)c2ccc3c(c2)OCCO3)CC1 | 2 | 4 | 8 | 13 | -6 | / | /
Cc1ccc2nc(C)c3c(c2c1)OC(C(C)(Cl)Br)C3 (stereo not drawn) | 16 | 10 | -6 | 5 | 20 | / | /
COc1ccc(Cl)cc1NC(=O)C1CC(=O)N(C2CCCCC2)C1 (stereo not drawn) | -5 | -9 | -14 | -19 | -6 | / | /
CC(=O)c1c(C(C)=O)c(C)n(Cc2ccc(Cl)cc2)c1C | 43* | 9 | 17 | 22 | 11 | 6 | 18
CC(C)(C)C1CCc2c(sc(NC(=O)CSc3ncn[nH]3)c2C#N)C1 (stereo not drawn) | -4 | 15 | 2 | -1 | 6 | / | /
Cc1ccc(C(=O)/C=C/c2cc(C#N)n(C)c2C)cc1 | -8 | -20 | -5 | 1 | -20 | / | /
Cc1[nH]nc(C(F)(F)F)c1N=NN1CCOCC1 | 49* | 2 | 14 | 24 | 30 | 13 | 46*
COC(=O)[C@@H]1N=C(c2ccc(OC)cc2)O[C@]12C(=O)N(Cc1cn(-c3ccccc3)nn1)c1cccc(Cl)c12 | -4 | / | / | / | 1 | / | /
O=C(Nc1ccc(Oc2ccccc2)cc1)C1CCCN1S(=O)(=O)c1cccc2cccnc12 (stereo not drawn) | 42* | / | / | / | 19 | 13 | 35

Source: PubChem BioAssay (The Scripps Research Institute Molecular Screening Center)
